From PubChem BioAssay (NCI)
This is part of a sample that, as a whole, favours compounds with a hit. Of some 83,000 tested, about 20% had one in any assay.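 Plates (96-well) were seeded with cells, treated with compound at one concentration, and incubated for 48 hours before percent growth was determined.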 The source made the active and inactive calls. How the source made its calls: active means growth percent below 10; inactive means the rest.

Columns and labels:
Assay in all cases: NCI-60 one-dose screen, 48 h (100 = growth as untreated, 0 = no growth, -100 = all killed)
Conditions in all cases: 10 µM unless noted
DU-145 prostate = system: DU-145 prostate
K-562 leukemia = system: K-562 leukemia
MALME-3M melanoma = system: MALME-3M melanoma
MDA-MB-231 breast = system: MDA-MB-231 breast
RXF 393 renal = system: RXF 393 renal
SF-268 CNS = system: SF-268 CNS
SF-295 CNS = system: SF-295 CNS
SF-539 CNS = system: SF-539 CNS
UACC-257 melanoma = system: UACC-257 melanoma
M14 melanoma = system: M14 melanoma
HCT-15 colon = system: HCT-15 colon
HT29 colon = system: HT29 colon
SNB-75 CNS = system: SNB-75 CNS
SNB-19 CNS = system: SNB-19 CNS
U251 CNS = system: U251 CNS
PC-3 prostate = system: PC-3 prostate
SK-MEL-5 melanoma = system: SK-MEL-5 melanoma
UACC-62 melanoma = system: UACC-62 melanoma
LOX IMVI melanoma = system: LOX IMVI melanoma
SK-MEL-28 melanoma = system: SK-MEL-28 melanoma

Measured: growth

Cc1ccc(C(=O)NN2C(=O)CSC2c2cccc([N+](=O)[O-])c2)cn1 (stereo not given)
inactive: DU-145 prostate 107% | K-562 leukemia 98.9% | MALME-3M melanoma 111% | MDA-MB-231 breast 96.6% | RXF 393 renal 82.8% | SF-268 CNS 104% | SF-295 CNS 99.4% | SF-539 CNS 106% | UACC-257 melanoma 75.8% | M14 melanoma 96.4% | HCT-15 colon 109% | HT29 colon 104% | SNB-75 CNS 84.6% | SNB-19 CNS 93.2% | U251 CNS 95.6% | PC-3 prostate 86.6% | SK-MEL-5 melanoma 104% | UACC-62 melanoma 98.1% | LOX IMVI melanoma 90% | SK-MEL-28 melanoma 124%

Cc1ccc(-c2nc(N3CCN(C(=O)Nc4ccc(Cl)c(C(F)(F)F)c4)CC3)c3ccccc3n2)cc1
inactive: DU-145 prostate 86.6% | K-562 leukemia 44.9% | MALME-3M melanoma 105% | MDA-MB-231 breast 61.3% | RXF 393 renal 68% | SF-268 CNS 58.1% | SF-295 CNS 78.2% | SF-539 CNS 87% | UACC-257 melanoma 90.1% | M14 melanoma 73.8% | HCT-15 colon 70.3% | HT29 colon 75.2% | SNB-75 CNS 66.2% | SNB-19 CNS 86% | U251 CNS 79.6% | PC-3 prostate 49.6% | SK-MEL-5 melanoma 84.3% | UACC-62 melanoma 70% | LOX IMVI melanoma 65.4% | SK-MEL-28 melanoma 89.2%

CC1(C)C2CC1C1(/C=N/NC(N)=S)C(C2)C(C#N)(C#N)C1(C#N)C#N (stereo not given)
inactive: DU-145 prostate 82.6% | K-562 leukemia 13.6% | MALME-3M melanoma 67% | MDA-MB-231 breast 57.3% | RXF 393 renal 71.7% | SF-268 CNS 97.4% | SF-295 CNS 111% | SF-539 CNS 101% | UACC-257 melanoma 79.9% | M14 melanoma 87.6% | HCT-15 colon 27.5% | HT29 colon 60.6% | SNB-75 CNS 101% | SNB-19 CNS 94.8% | U251 CNS 82.1% | PC-3 prostate 70.7% | SK-MEL-5 melanoma 85.6% | UACC-62 melanoma 78.8% | LOX IMVI melanoma 50.1% | SK-MEL-28 melanoma 88.7%

O=C1/C(=C/c2ccccc2[N+](=O)[O-])Oc2ccc(O)c(O)c21
active: RXF 393 renal 5.8% | UACC-62 melanoma -41.1%
inactive: DU-145 prostate 32.5% | K-562 leukemia 17.2% | MALME-3M melanoma 45% | MDA-MB-231 breast 45.6% | SF-268 CNS 60.4% | SF-295 CNS 85.2% | SF-539 CNS 29% | UACC-257 melanoma 49.3% | M14 melanoma 54.9% | HCT-15 colon 18.6% | HT29 colon 32.3% | SNB-75 CNS 65.9% | SNB-19 CNS 70.3% | U251 CNS 54.1% | PC-3 prostate 44.5% | SK-MEL-5 melanoma 62% | LOX IMVI melanoma 14.3% | SK-MEL-28 melanoma 22.5%

COc1cc2cc(Oc3ccc(NC(=O)Nc4ccc(Cl)c(C(F)(F)F)c4)cc3)c(C)nc2cc1OCCN1CCOCC1
active: K-562 leukemia 9.9% | SF-295 CNS 0.751% | SK-MEL-5 melanoma -34.7% | LOX IMVI melanoma 9.99%
inactive: DU-145 prostate 25.2% | MALME-3M melanoma 37.7% | MDA-MB-231 breast 38.4% | RXF 393 renal 43.7% | SF-268 CNS 32.2% | SF-539 CNS 41.7% | UACC-257 melanoma 14.1% | M14 melanoma 19.2% | HCT-15 colon 13.7% | HT29 colon 12% | SNB-75 CNS 53.3% | SNB-19 CNS 24.4% | U251 CNS 14.8% | PC-3 prostate 13% | UACC-62 melanoma 29.9% | SK-MEL-28 melanoma 42.9%

O=C(Oc1cccc2ccccc12)Oc1cccc2ccccc12
inactive: DU-145 prostate 104% | K-562 leukemia 103% | MALME-3M melanoma 98% | MDA-MB-231 breast 94.2% | RXF 393 renal 115% | SF-268 CNS 75.3% | SF-295 CNS 109% | SF-539 CNS 101% | UACC-257 melanoma 127% | M14 melanoma 96.2% | HCT-15 colon 106% | HT29 colon 118% | SNB-75 CNS 94.6% | SNB-19 CNS 103% | U251 CNS 103% | PC-3 prostate 71.6% | SK-MEL-5 melanoma 106% | UACC-62 melanoma 103% | LOX IMVI melanoma 99.2% | SK-MEL-28 melanoma 118%

NCCCNc1nc2ccccc2c2c(=O)c3cc(F)cc(Cl)c3sc12
inactive: DU-145 prostate 64.1% | MALME-3M melanoma 106% | MDA-MB-231 breast 51.4% | RXF 393 renal 73.6% | SF-268 CNS 79.9% | SF-295 CNS 102% | SF-539 CNS 83% | UACC-257 melanoma 114% | M14 melanoma 90.4% | HCT-15 colon 64.1% | SNB-75 CNS 69.7% | SNB-19 CNS 89.4% | PC-3 prostate 59.4% | SK-MEL-5 melanoma 98.3% | UACC-62 melanoma 98.7% | LOX IMVI melanoma 79.4% | SK-MEL-28 melanoma 107%
active: K-562 leukemia -17.7% | HT29 colon 4.38% | U251 CNS -63.9%

CNC(=O)c1cc(-n2ccc3cc(NC(=O)c4ccc(N5CCOCC5)c(C(F)(F)F)c4)ccc32)ccn1
inactive: DU-145 prostate 76% | K-562 leukemia 25.5% | MALME-3M melanoma 73.9% | MDA-MB-231 breast 77.7% | SF-268 CNS 88.3% | SF-539 CNS 30.6% | UACC-257 melanoma 84.3% | M14 melanoma 62.4% | HCT-15 colon 43.2% | HT29 colon 25.1% | SNB-75 CNS 85.9% | SNB-19 CNS 81.1% | U251 CNS 50.3% | PC-3 prostate 18% | SK-MEL-5 melanoma 24.6% | UACC-62 melanoma 38.7% | LOX IMVI melanoma 36.1% | SK-MEL-28 melanoma 82.2%
active: RXF 393 renal -2.7% | SF-295 CNS -3.1%

C/C(=C(/c1ccccc1)c1ccc(N2C(=O)c3cccc4c(N5CCN(C)CC5)ccc(c34)C2=O)cc1)c1ccccc1
active: K-562 leukemia 9.2%
inactive: DU-145 prostate 82.8% | MALME-3M melanoma 81.4% | MDA-MB-231 breast 94.5% | RXF 393 renal 74.8% | SF-268 CNS 96.2% | SF-295 CNS 83.3% | SF-539 CNS 72.3% | UACC-257 melanoma 79.8% | M14 melanoma 85.6% | HCT-15 colon 56.8% | HT29 colon 24.8% | SNB-75 CNS 98.1% | SNB-19 CNS 88.9% | U251 CNS 75.4% | PC-3 prostate 61.4% | SK-MEL-5 melanoma 76.3% | UACC-62 melanoma 73.5% | LOX IMVI melanoma 24.6% | SK-MEL-28 melanoma 88.4%

COc1ccc2nc(NCCCNCCO)c3sc4ccc(F)cc4c(=O)c3c2c1
active: DU-145 prostate -49.7% | K-562 leukemia -36.8% | MDA-MB-231 breast -26.7% | SF-539 CNS -88.9% | M14 melanoma -57.1% | HCT-15 colon -47.9% | HT29 colon -43.7% | U251 CNS -33.2% | LOX IMVI melanoma -97%
inactive: MALME-3M melanoma 91.8% | RXF 393 renal 44.4% | SF-268 CNS 47.2% | SF-295 CNS 84.6% | UACC-257 melanoma 95.4% | SNB-75 CNS 54.1% | SNB-19 CNS 61.5% | PC-3 prostate 38.9% | SK-MEL-5 melanoma 85% | UACC-62 melanoma 65.7% | SK-MEL-28 melanoma 68.9%

Nc1nc2ccccc2c2c(=O)c3cc(F)ccc3sc12
inactive: DU-145 prostate 104% | K-562 leukemia 107% | MALME-3M melanoma 96.5% | MDA-MB-231 breast 100% | RXF 393 renal 104% | SF-268 CNS 103% | SF-295 CNS 100% | SF-539 CNS 104% | UACC-257 melanoma 104% | M14 melanoma 99.6% | HCT-15 colon 98.6% | HT29 colon 99.8% | SNB-75 CNS 93.1% | SNB-19 CNS 101% | U251 CNS 105% | PC-3 prostate 103% | SK-MEL-5 melanoma 98.5% | UACC-62 melanoma 102% | LOX IMVI melanoma 99.6% | SK-MEL-28 melanoma 103%

CCCCCCNC(=O)Oc1ccc(/C(=C(\C)c2ccc(OC)cc2)c2ccc(OCCN3CCCCC3)cc2)cc1
inactive: DU-145 prostate 79.7% | MALME-3M melanoma 34.8% | MDA-MB-231 breast 73.6% | RXF 393 renal 47.2% | SF-268 CNS 71.8% | SF-295 CNS 33.3% | SF-539 CNS 27.1% | SNB-75 CNS 69.4% | SNB-19 CNS 83.9% | U251 CNS 54.4% | PC-3 prostate 54.1% | SK-MEL-5 melanoma 57.6% | UACC-62 melanoma 39.2% | LOX IMVI melanoma 24.5% | SK-MEL-28 melanoma 25.2%
active: K-562 leukemia 6.45% | UACC-257 melanoma -1.88% | M14 melanoma -37% | HCT-15 colon 2.35% | HT29 colon 4.52%

Cc1ccc(C2CC(c3ccc(Nc4ccnc5cc(Cl)ccc45)cc3)=NN2C=O)cc1 (stereo not given)
inactive: DU-145 prostate 68.4% | K-562 leukemia 16.2% | MALME-3M melanoma 46.5% | MDA-MB-231 breast 66.2% | RXF 393 renal 61.7% | SF-268 CNS 48.5% | SF-295 CNS 31.2% | SF-539 CNS 91% | UACC-257 melanoma 79.8% | M14 melanoma 45.8% | HCT-15 colon 18.6% | HT29 colon 41.8% | SNB-75 CNS 76.3% | SNB-19 CNS 74.4% | U251 CNS 58.6% | PC-3 prostate 57.4% | SK-MEL-5 melanoma 10.4% | UACC-62 melanoma 36.9% | LOX IMVI melanoma 34% | SK-MEL-28 melanoma 51.7%

CCCCCCNC(=O)Oc1ccc(/C(=C(\C)c2ccc(Cl)cc2)c2ccc(OCCN3CCCCC3)cc2)cc1
inactive: DU-145 prostate 69.3% | MALME-3M melanoma 31.6% | MDA-MB-231 breast 53.4% | RXF 393 renal 24.1% | SF-268 CNS 56.6% | SF-295 CNS 48.2% | SF-539 CNS 42.5% | UACC-257 melanoma 18.6% | SNB-75 CNS 59.5% | SNB-19 CNS 68% | U251 CNS 34.7% | PC-3 prostate 29.6% | SK-MEL-5 melanoma 25% | UACC-62 melanoma 54.5% | SK-MEL-28 melanoma 29.4%
active: K-562 leukemia 1.22% | M14 melanoma -33.5% | HCT-15 colon 8.87% | HT29 colon -10.1% | LOX IMVI melanoma 3.75%

CCC12CCC[N+]3([O-])CCC4(C(=Nc5ccccc54)C(O)(C(=O)OC)C1)C23 (stereo not given)
inactive: DU-145 prostate 103% | K-562 leukemia 109% | MALME-3M melanoma 104% | MDA-MB-231 breast 103% | RXF 393 renal 113% | SF-268 CNS 96.2% | SF-295 CNS 102% | SF-539 CNS 103% | UACC-257 melanoma 115% | M14 melanoma 96.7% | HCT-15 colon 108% | HT29 colon 98.3% | SNB-75 CNS 92.7% | SNB-19 CNS 102% | U251 CNS 108% | PC-3 prostate 87.8% | SK-MEL-5 melanoma 116% | UACC-62 melanoma 103% | LOX IMVI melanoma 100% | SK-MEL-28 melanoma 94.5%
